Inconclusive results are not listed. A call without a number means that no potency is given here. The source made the active and inactive calls. Calls come from the whole dose curve; as a rule, active = well fitted inhibition curve with a large enough effect; inconclusive = small, poorly fitted or top-dose-only effect; inactive = flat fitted curve, though single readings scatter.
Columns and labels:
Test in all cases: qHTS profiling for inhibitors of Plasmodium falciparum proliferation (AID 504749); note: nearly all actives have a fitted effect of over 60% in size
Conditions in all cases: P. falciparum in erythrocytes, SYBR Green DNA, 72 h; series mostly up to 28.7 µM
CP201 = test system: CP201
Summary of the method: (§1)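 Fluorescence of SYBR Green-bound parasite DNA, read at 485/535 nm, served as the growth measure. Infected erythrocytes were cultured with compound 72 h; artemisinin (0.29 uM) and DMSO wells defined the normalization range.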

CP215 = test system: CP215
Summary of the method: as §1

CP250 = test system: CP250
Summary of the method: as §1

CP256 = test system: CP256
Summary of the method: as §1

CP260 = test system: CP260
Summary of the method: as §1

CP297 = test system: CP297
Summary of the method: as §1

CP315 = test system: CP315
Summary of the method: as §1

CP325 = test system: CP325
Summary of the method: as §1

CP329 = test system: CP329
Summary of the method: as §1

CP335 = test system: CP335
Summary of the method: as §1

DIV14 = test system: DIV14
Summary of the method: as §1

DIV17 = test system: DIV17
Summary of the method: as §1

FAB9 = test system: FAB9
Summary of the method: as §1

ICS = test system: ICS
Summary of the method: as §1

JCK = test system: JCK
Summary of the method: as §1

P93_24 = test system: P93_24
Summary of the method: as §1

PC15 = test system: PC15
Summary of the method: as §1

PC26 = test system: PC26
Summary of the method: as §1

PC49 = test system: PC49
Summary of the method: as §1

TAB109 = test system: TAB109
Summary of the method: as §1
Potency is the fitted concentration of half-maximal effect.

Compound | Potency (CP201) | Potency (CP215) | Potency (CP250) | Potency (CP256) | Potency (CP260) | Potency (CP297) | Potency (CP315) | Potency (CP325) | Potency (CP329) | Potency (CP335) | Potency (DIV14) | Potency (DIV17) | Potency (FAB9) | Potency (ICS) | Potency (JCK) | Potency (P93_24) | Potency (PC15) | Potency (PC26) | Potency (PC49) | Potency (TAB109)
O=C1[C@@H]2C[C@@H]3C[C@H]1C[C@@](O)(C3)C2 | inactive | inactive | inactive | inactive | inactive | inactive | inactive | inactive | inactive | inactive | inactive | inactive | inactive | inactive | inactive | inactive | inactive | inactive | inactive | inactive
CC(C)C[C@@H](NC(=O)[C@@H](Cc1ccccc1)NC(=O)c1cnccn1)B(O)O | 0.536 µM (active) | 0.675 µM (active) | 0.126 µM (active) | 0.141 µM (active) | 0.1 µM (active) | 0.379 µM (active) | 0.379 µM (active) | 0.151 µM (active) | 0.12 µM (active) | 0.107 µM (active) | 0.601 µM (active) | 0.426 µM (active) | 0.141 µM (active) | 0.0447 µM (active) | 0.141 µM (active) | 0.158 µM (active) | 0.316 µM (active) | 0.338 µM (active) | 0.158 µM (active) | 0.0708 µM (active)
C=C1[C@@H]2CC[C@H](C2)C1(C)C | inactive | inactive | inactive | inactive | inactive | inactive | inactive | inactive | inactive | inactive | inactive | inactive | inactive | inactive | inactive | inactive | inactive | inactive | inactive | inactive
OCCOC[C@H]1O[C@H](OCCO)[C@H](OCCO)[C@@H](OCCO)[C@@H]1OCCO (tested in a mixture with another compound) | inactive | inactive | inactive | inactive | inactive | inactive | inactive | inactive | inactive | inactive | inactive | inactive | inactive | inactive | inactive | inactive | inactive | inactive | inactive | inactive
C=NC(C(=O)NC1C(=O)N2C1SC(C)(C)C2C(=O)O)c1ccccc1 (stereo unspecified) | inactive | inactive | inactive | inactive | inactive | inactive | inactive | inactive | inactive | inactive | inactive | inactive | inactive | inactive | inactive | inactive | inactive | inactive | inactive | inactive
O=C(OC[C@@H]1O[C@@](O)(COC(=O)c2cccnc2)[C@H](OC(=O)c2cccnc2)[C@H]1OC(=O)c1cccnc1)c1cccnc1 | inactive | inactive | inactive | inactive | inactive | inactive | inactive | inactive | inactive | inactive | inactive | inactive | inactive | inactive | inactive | inactive | inactive | inactive | inactive | –
CC[C@@]1(O)C[C@H](O[C@H]2C[C@@H](N(C)C)[C@@H](O[C@H]3C[C@@H](O)[C@@H](O[C@H]4CCC(=O)[C@@H](C)O4)[C@@H](C)O3)[C@@H](C)O2)c2c(cc3c(c2O)C(=O)c2c(O)cccc2C3=O)[C@H]1C(=O)OC | 1.51 µM (active) | 0.849 µM (active) | 0.251 µM (active) | 0.282 µM (active) | 0.0398 µM (active) | 0.953 µM (active) | 1.35 µM (active) | 0.849 µM (active) | 0.849 µM (active) | 0.169 µM (active) | 0.379 µM (active) | 0.478 µM (active) | 0.891 µM (active) | 0.0447 µM (active) | 0.126 µM (active) | 0.316 µM (active) | 0.158 µM (active) | 1.2 µM (active) | – | 0.224 µM (active)
CNC(=O)C(N)CSC(C)C1=C(C)c2cc3[n-]c(cc4nc(cc5[n-]c(cc1n2)c(C)c5CCC(=O)O)C(CCC(=O)O)=C4C)c(C)c3C(C)SCC(N)C(=O)NC.[Fe+2] (stereo unspecified) | inactive | inactive | inactive | inactive | inactive | inactive | inactive | inactive | inactive | inactive | inactive | inactive | inactive | inactive | inactive | inactive | inactive | inactive | inactive | inactive
CC1OC(OC2CCC3(C)C(CCC4C3CC(O)C3(C)C(C5=CC(=O)OC5)CCC43O)C2)CC(O)C1OC1CC(O)C(OC2CC(O)C(OC3OC(CO)C(O)C(O)C3O)C(C)O2)C(C)O1 (stereo unspecified) | inactive | inactive | inactive | inactive | inactive | inactive | inactive | inactive | inactive | inactive | inactive | inactive | inactive | inactive | inactive | inactive | inactive | – | inactive | inactive
COc1cccc(OC)c1C(=O)NC1C(=O)N2C1SC(C)(C)C2C(=O)O (stereo unspecified) | inactive | inactive | inactive | inactive | inactive | inactive | inactive | inactive | inactive | inactive | inactive | inactive | inactive | inactive | inactive | inactive | inactive | inactive | inactive | inactive
CC(C)(C)C(=O)OCC(=O)C1CCC2C3CCC4=CC(=O)CCC4(C)C3CCC12C (stereo unspecified) | inactive | inactive | inactive | inactive | inactive | inactive | inactive | inactive | inactive | inactive | inactive | inactive | inactive | inactive | inactive | inactive | inactive | inactive | inactive | inactive
OCCN1CC(O)C(O)C(O)C1CO (stereo unspecified) | inactive | inactive | inactive | inactive | inactive | inactive | inactive | inactive | inactive | inactive | inactive | inactive | inactive | inactive | inactive | inactive | inactive | inactive | inactive | inactive
CC1(C)C2CC[C@]1(C)[C@@H](O)C2 | inactive | inactive | inactive | inactive | inactive | inactive | inactive | inactive | inactive | inactive | inactive | inactive | inactive | inactive | inactive | inactive | inactive | inactive | inactive | inactive
OC[C@@H]1O[C@](CO)(O[C@H]2O[C@H](CO)[C@@H](O)[C@H](O)[C@H]2O)[C@H](O)[C@H]1O | inactive | inactive | inactive | inactive | inactive | inactive | inactive | inactive | inactive | inactive | inactive | inactive | inactive | inactive | inactive | inactive | inactive | inactive | inactive | inactive
OCC1O[C@@H](O[C@@H]2C(CO)OC(O)C(O)C2O)C(O)C(O)C1O (stereo partly specified) | inactive | inactive | inactive | inactive | inactive | inactive | inactive | inactive | inactive | inactive | inactive | inactive | inactive | inactive | inactive | inactive | inactive | inactive | inactive | inactive
O=C1NC(=O)C2C3C=CC(C3)C12 (stereo unspecified) | inactive | inactive | inactive | inactive | inactive | inactive | inactive | inactive | inactive | inactive | inactive | inactive | inactive | inactive | inactive | inactive | inactive | inactive | inactive | inactive
CCCCCCCCCCCC(=O)OCC(O)C1OCC(O)C1O (stereo unspecified) | inactive | inactive | inactive | inactive | inactive | inactive | inactive | inactive | inactive | inactive | inactive | inactive | inactive | inactive | inactive | inactive | inactive | inactive | inactive | inactive
CC1(C)SC2C(NC(=O)C(C(=O)O)c3ccccc3)C(=O)N2C1C(=O)O (stereo unspecified) | inactive | inactive | inactive | inactive | inactive | inactive | inactive | inactive | inactive | inactive | inactive | inactive | inactive | inactive | inactive | inactive | inactive | inactive | inactive | inactive
CCN1CCN(C(=O)NC(C(=O)NC2C(=O)N3C(C(=O)O)=C(CSc4nnnn4C)CSC23)c2ccc(O)cc2)C(=O)C1=O (stereo unspecified) | inactive | inactive | inactive | inactive | inactive | inactive | inactive | inactive | inactive | inactive | inactive | inactive | inactive | inactive | inactive | inactive | inactive | inactive | inactive | inactive
NC[C@@H]1O[C@H](OC2[C@@H](CO)O[C@@H](OC3[C@H](O)[C@H](N)C[C@H](N)[C@H]3OC3O[C@H](CO)[C@@H](O)[C@H](O)[C@@H]3N)[C@H]2O)C(N)[C@H](O)[C@@H]1O (stereo partly specified) | inactive | inactive | inactive | inactive | inactive | inactive | inactive | inactive | inactive | inactive | inactive | inactive | inactive | inactive | inactive | inactive | inactive | inactive | inactive | inactive
O=C(O)CC(O)CC(O)/C=C/c1c(C2CC2)nc2ccccc2c1-c1ccc(F)cc1 (stereo unspecified) | inactive | inactive | inactive | inactive | inactive | inactive | inactive | inactive | inactive | inactive | inactive | inactive | inactive | inactive | inactive | inactive | inactive | inactive | inactive | inactive
CCCCN1CC(O)C(O)C(O)C1CO (stereo unspecified) | inactive | inactive | inactive | inactive | inactive | inactive | inactive | inactive | inactive | inactive | inactive | inactive | inactive | inactive | inactive | inactive | inactive | inactive | inactive | inactive
C/C1=C2/[N-]C(C(CC(N)=O)[C@@]2(C)CCC(=O)NCC(C)OP(=O)([O-])O[C@H]2[C@@H](O)[C@@H](n3cnc4cc(C)c(C)cc43)O[C@@H]2CO)[C@]2(C)N=C(/C(C)=C3N=C(/C=C4N=C1C(CCC(N)=O)C\4(C)C)[C@@H](CCC(N)=O)[C@]\3(C)CC(N)=O)[C@@H](CCC(N)=O)[C@]2(C)CC(N)=O.CC(=O)O.[Co] (stereo partly specified) | inactive | inactive | inactive | inactive | inactive | inactive | inactive | inactive | inactive | inactive | inactive | inactive | inactive | inactive | inactive | inactive | inactive | inactive | inactive | inactive
CC(=O)N[C@H]1[C@H](O[C@@H]2c3ccc(c(Cl)c3)Oc3cc4cc(c3O[C@@H]3O[C@H](CO)[C@@H](O)[C@H](O)C3C)Oc3ccc(cc3Cl)C[C@H]3NC(=O)[C@@H](N)c5ccc(O)c(c5)Oc5cc(O)cc(c5)[C@H](NC3=O)C(=O)N[C@H]4C(=O)N[C@H]3C(=O)N[C@@H]2C(=O)N[C@@H](C(=O)O)c2cc(O)cc(O[C@H]4O[C@H](CO)[C@@H](O)C(O)[C@@H]4O)c2-c2cc3ccc2O)O[C@H](CO)[C@@H](O)[C@@H]1O (stereo partly specified) | inactive | inactive | inactive | inactive | inactive | inactive | inactive | inactive | inactive | inactive | inactive | inactive | inactive | inactive | inactive | inactive | inactive | inactive | inactive | –

Source: PubChem BioAssay (NCATS)
